About 83,000 compounds went through this panel and 20% of them were active in at least one assay; those are over-represented in the sample as a whole.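 Growth was measured after 48 h exposure to one concentration of compound in 96-well plates. Values under 10 count as active.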 A number with no mark means an inactive call. Activity calls are given as the source filed them.
tested on: HL-60(TB) leukemia; assay: NCI-60 one-dose screen, 48 h (100 = growth as untreated, 0 = no growth, -100 = all killed); conditions: 10 µM unless noted

SMILES	growth
COc1ccc(C(SCCNCc2cc(N(C)C)ccn2)(c2ccccc2)c2ccccc2)cc1	-43.7% (active)
N#Cc1c(-c2ccc(Br)cc2)nc2n[nH]c(-c3ccc(Br)cc3)c2c1-c1ccc(C(F)(F)F)cc1	-26.2% (active)
C/C(=C\CSc1ccccc1C(=O)O)CCCC(C)CCCC(C)CCCC(C)C (stereo not given)	41.2%
S=C(Nc1ccccc1)Nc1ccc(OCc2nc3ccccc3[nH]2)cc1	20.2%
Cc1cccc(NC(=O)CSc2nc3ccc(F)cc3c(=O)n2-c2ccc(Cl)cc2)c1C	96.4%
COc1ccc2c(c1)C(=O)N(C)C2C1c2c(cc3c(c2OC)OCO3)CCN1C (stereo not given)	-6.5% (active)
NS(=O)(=O)c1ccc(Nc2nc(SCC(=O)c3ccc(F)cc3)nc3ccccc23)cc1	63.7%
C/C(=N\Nc1ccc(C(=O)O)cc1)c1cnn(-c2cc(=O)[nH]c3ccc(C)cc23)c1C	101%
O=C1S/C(=C\c2ccc([N+](=O)[O-])cc2)C(=O)N1CCN1CCCCC1	98.6%
COc1ccc2c(c1)C(Sc1ccc(Br)cc1)c1c(nc(N)c(C#N)c1N)O2 (stereo not given)	78%
COc1ccc(C(=O)/C=C/c2ccc(OCc3ccccc3)c(OC)c2)cc1OC	5.55% (active)
Cn1cc(-c2cc(N)n3nc(-c4cn(C)c5ccc(Cl)cc45)cc3n2)c2ccccc21	92.5%
Nc1nnc(-c2c[nH]c3ncc(Br)cc23)c(-c2c[nH]c3ccc(F)cc23)n1	-0.929% (active)
COc1cc(Nc2nc(O)c(/C=C3\C=Nc4ccccc43)s2)cc(OC)c1OC	-16% (active)
O=C(N/N=C/c1ccsc1)c1[nH]c2ccc(Br)cc2c1-c1ccccc1	-33.7% (active)
CC(=O)Nc1ccc(-c2cn(-c3cccc(C(=O)Nc4cc(C(F)(F)F)cc(C(F)(F)F)c4)c3)nn2)cn1	-60.5% (active)
O=c1[nH]n(C(=S)N/N=C/c2ccc(F)cc2)c(=O)c2ccccc12	44.7%
Cn1cc(NC(=O)c2cc(NC(=O)c3ccc(C#Cc4ccccc4)cc3)cn2C)cc1C(=O)NCCCN1CCOCC1	-67% (active)
N#Cc1c(NC(=O)c2ccc(C(F)(F)F)cc2)sc2c1CCC(O)=C2	6.28% (active)
CN(C(=O)c1ccc(C(C)(C)C)cc1)c1sc2c(c1C#N)CCC(=O)C2	52.4%

SMILES	growth
O=C(N/N=C/c1ccc(Cl)cc1)c1ccc(OCc2nc3ccc(Cl)cc3[nH]2)cc1	81.7%
O=C1Nc2ccc(F)cc2/C1=C/C(=O)c1cc2ccccc2oc1=O	85.6%
CCCCSc1nc(NCCc2c[nH]c3ccccc23)c(C#N)c(-c2ccc(F)cc2)n1	53.8%
COc1cc2c(c(OC)c1OC)C(=O)CC(c1cccc(NC(=O)c3cc(NC(=O)[C@@H](N)CO)ccc3C)c1)O2 (stereo not given in full)	101%
O=C1/C(=C/C2=Cc3ccccc3OC2)SC(=S)N1c1ccccc1F	87.9%
NC1=NC(c2ccccc2Cl)N=C(Nc2nn[nH]n2)N1 (stereo not given)	110%
COc1cc(-c2nc3ccc(C)cc3[nH]2)ccc1OCc1nnc(-c2ccccc2Br)o1	69.5%
COc1ccc(Cn2cc(C#N)c(N)c2C(C)=O)c(OC)c1	99%
CC1=C(c2cc(-c3ccc(Cl)cc3)c(C#N)c(N)n2)C(c2ccccc2)NC(=S)N1 (stereo not given)	5.3% (active)
COc1ccc(C2(SCCNCc3cc(N(C)C)ccn3)c3ccccc3C=Cc3ccccc32)cc1	-21.8% (active)
Cc1ccc(O)cc1Nc1nc(SCCN2CCOCC2)nc2c1cnn2CC(Cl)c1ccc(Br)cc1 (stereo not given)	-49.7% (active)
O=C1Nc2ccc(F)cc2/C1=C/c1cccc(OCc2ccccc2)c1	-17.4% (active)
CCCCNc1ccc2c3c(cccc13)C(=O)N(NCC(O)COc1ccc3c(C)cc(=O)oc3c1)C2=O (stereo not given)	100%
Cc1ccc(-c2cc(C(=O)N=Nc3c(O)[nH]c4ccccc34)c3ccccc3n2)cc1	28.2%
COc1ccc(-c2nc3ccc(C(=O)NN4C(=O)c5ccc([N+](=O)[O-])cc5C4=O)cc3[nH]2)cc1	104%
COc1ccc(/C=C/c2nc3ccccc3n3c(-c4cccc([N+](=O)[O-])c4)nnc23)cc1	-49.3% (active)
Cc1cc2nc3c4ccccc4n(CCO)c3nc2cc1C	101%
O=C(NNC(=O)c1ccc(OCc2nc3ccc(Cl)cc3[nH]2)cc1)Nc1ccc(Cl)c(Cl)c1	103%
COc1ccc2nc(Nc3cccc(NC(=O)c4ccc(CN5CCCN(C)CC5)c(C(F)(F)F)c4)c3)ccc2c1	-28% (active)
CN(C)c1nc(NCCNS(=O)(=O)c2ccc(C3=Nc4c(N)nc(N)nc4NC(c4ccc(C(F)(F)F)cc4)C3)cc2)nc(N2CCOCC2)n1 (stereo not given)	6.05% (active)
